Assay outcomes from PubChem.
The sample as a whole holds a higher share of hits than the screen did.
PNC assembly inh: perinucleolar compartment assembly inhibition; PC3M PTB-GFP, PNC prevalence imaging, 16 h; stronger effect = lower value; activity change (PNC), negative = inhibition, % at 10 µM; 140,000 tested, 3.1% active; AID 2417;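 active = readout at or below -70, meaning at least 70% loss of cells showing the perinucleolar compartment, a nuclear body marking cancer cells; inconclusive = readout between -30 and a set limit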;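 note: plate controls were DMSO wells for no effect and camptothecin positive control wells for full effect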
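Read-out is percentage of cells bearing a perinucleolar compartment, from automated 20x imaging of fixed, Hoechst-stained PC3M PTB-GFP cells. Cells were seeded 4 h, then exposed 16 h to compound (23 nl of library stock) in duplicate plates.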
12-hLO inh: 12-hLO (ALOX12) enzyme inhibition; P18054; Potency, µM (top dose mostly 57.1 µM), without a hit: at the highest dose activity change, negative = inhibition, most hits filed as inhibitors; purified 12-hLO, xylenol orange hydroperoxide absorbance; 150,000 tested, 0.12% active; note: potency is the fitted concentration of half-maximal effect; nearly all actives have a fitted effect of over 55% in size
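Purified human 12hLO (150 nM final) was preincubated with compounds for 15 min at room temperature in 25 mM Hepes pH 7.0, 0.01% Triton X-100, then reacted with 40 uM arachidonic acid for 30 min. Hydroperoxide was detected with ferrous iron/xylenol orange.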
IMPase Li inh: IMPase inhibition in cells with lithium potentiation | CHO-M1 cells, IP1 TR-FRET (IP-One), carbachol + lithium | Potency, µM (highest dose often 59.4 µM), without a hit: top-dose activity, negative = IMPase inhibition, hits mostly inhibitors | 210,000 tested, 0.35% active;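 note: IP1 builds up when IMPase is blocked and the TR-FRET signal falls; potency is the fitted concentration of half-maximal effect; plate controls were basal vehicle for no effect and high inhibitor control for full effect; nearly all actives have a fitted effect of over 50% in size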
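Concentration–response in CHO-M1 cells, lithium-potentiated; 30 min at 37C. IP1 detected by competitive TR-FRET after 10 min lysis at RT. Hill-fitted AC50.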
IMPase inh: IMPase inhibition in cells; AID 901; P97697; CHO-M1 cells, IP1 accumulation, HTRF TR-FRET ratio; inhibition (IP1 accumulation), % at 46.1 µM; 120,000 tested, under 10 active; active = well fitted curve in the direction sought with a large enough effect in the signal ratio, not every such curve was filed as active; inconclusive = small, poorly fitted or top-dose-only effect, or a change in a side signal; inactive = no such curve, though single readings can be large or run the other way; the % refers to the signal ratio;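 note: cells stimulated with carbachol in lithium chloride buffer; plate controls were DMSO basal wells for no effect and reference inhibitor wells for full effect; higher means more IMPase inhibition seen as more IP1 and lower FRET ratio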
Target sequence (P97697 whole entry, looked up): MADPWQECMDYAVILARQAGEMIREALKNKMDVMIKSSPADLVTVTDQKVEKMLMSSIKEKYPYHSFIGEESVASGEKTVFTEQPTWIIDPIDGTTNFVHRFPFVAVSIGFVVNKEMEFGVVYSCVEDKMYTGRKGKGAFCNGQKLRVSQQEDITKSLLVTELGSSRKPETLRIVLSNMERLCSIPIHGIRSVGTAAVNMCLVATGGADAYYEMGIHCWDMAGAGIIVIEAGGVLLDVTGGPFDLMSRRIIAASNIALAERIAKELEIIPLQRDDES
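The IP-One HTRF competitive assay in carbachol-stimulated CHO-M1 cells quantifies cellular IP1. Compounds spanned up to 46 uM final, and activity is expressed as AC50 from concentration-response fits of the ratio and donor data.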
* hit, by the source's call; [ ] = remark or other dose. Unless noted, calls come from the whole dose curve; as a rule, active = well fitted curve in the direction sought with a large enough effect; inconclusive = small, poorly fitted or top-dose-only effect, or another doubt; inactive = no such curve, though single readings can be large; an effect the other way counts as inactive or inconclusive. Unless noted, % is set by controls: 0 for no effect and ±100 for the full control effect.

Screening O=C(NC1=NCCS1)c1sc2cc(F)ccc2c1Cl returned PNC assembly inh 44, 12-hLO inh 2%, IMPase Li inh -14% and IMPase inh -9.
Screening Cc1[nH]c2ccccc2c1/C=N/NC(=O)CCC(=O)NCc1ccccc1 returned IMPase Li inh -3%.
CC(C)(CCc1nc2ccccc2[nH]1)C(=O)O was read as 12-hLO inh 1%[11.4 µM] and IMPase Li inh 5%.
COc1cccc(C2C(C(=O)c3cc4ccccc4o3)=C(O)C(=O)N2c2cc(C)on2)c1OC (stereo unspecified) was read as PNC assembly inh 19, 12-hLO inh -7%, IMPase Li inh 11µM* and IMPase inh inconclusive.
Cn1c(=O)cc(SCC(=O)N2CCCC2)c2ccccc21 was read as PNC assembly inh -89*, 12-hLO inh -5%, IMPase Li inh 15%[38.3 µM] and IMPase inh -5.
Cc1ccc(NC(N)=S)cc1C was read as PNC assembly inh -125*, 12-hLO inh -4% and IMPase Li inh 1%.
Screening N=c1ccn2c(n1)OCC1C2O[C@@H](O)[C@H]1O (stereo partly specified) returned IMPase Li inh 20%.
Screening Cc1ccc(SCCN)cc1C returned IMPase Li inh 22%.
`COC(=O)CC(=O)Cc1nc(N)nc(Nc2ccc(C)c(C)c2)n1` gave PNC assembly inh -100*, 12-hLO inh 3%, IMPase Li inh -18% and IMPase inh 2.
For Cn1c(CN2CCCC2)nc2cc(NC(=O)COc3ccccc3)ccc21 the results were PNC assembly inh inconclusive, 12-hLO inh -2%, IMPase Li inh 9%[38.3 µM] and IMPase inh -2.
CCOC(=O)c1ccc(N2C(=O)c3n[nH]c(C)c3C2c2ccc(OC)cc2OC)cc1 (stereo unspecified) was read as PNC assembly inh -119*, 12-hLO inh 0%, IMPase Li inh 17% and IMPase inh 13.
Screening CC1CC(C)CN(S(=O)(=O)c2ccc(NC(=O)C3COc4ccccc4O3)cc2)C1 (stereo unspecified) returned PNC assembly inh -122*, 12-hLO inh -4%, IMPase Li inh 25% and IMPase inh -3.
For COC(=O)Cn1c(=NC(=O)c2nc3ccccc3s2)sc2cc(S(C)(=O)=O)ccc21 the results were PNC assembly inh 6, 12-hLO inh 0% and IMPase Li inh 6.3µM*.
`Cn1c2ccccc2c2c(C(=O)N3CCN(c4ccccc4)CC3)cn(C3CCCC3)c(=O)c21` gave PNC assembly inh -113*, 12-hLO inh -6%, IMPase Li inh 27%[38.3 µM] and IMPase inh -8.
COc1ccc(/C=C2\SC(=O)N(CCC(=O)Nc3ccccc3)C2=O)cc1OC was read as PNC assembly inh 17, 12-hLO inh -1% and IMPase Li inh 108%.
COCCOc1cc(N)c(Cl)cc1Cl was read as IMPase Li inh 3%.
For Cc1cc(NC(=O)C(C)(C)C)no1 the results were PNC assembly inh -84*, 12-hLO inh 0%, IMPase Li inh 6%[38.3 µM] and IMPase inh 2.
For Cc1csc2ncc(C(=O)NCc3ccco3)c(=O)n12 the results were PNC assembly inh -100*, 12-hLO inh -3%, IMPase Li inh -2% and IMPase inh 1.
CCc1ccc(NC2=NCC(=O)N2Cc2ccc3c(c2)OCO3)cc1 was read as PNC assembly inh 12, 12-hLO inh -8%, IMPase Li inh 35%[38.3 µM] and IMPase inh 3.
For C=CCn1c(SCn2nnc3ccccc3c2=O)nnc1-c1ccc(Br)cc1 the results were PNC assembly inh -84*, 12-hLO inh -8%, IMPase Li inh 25%[38.3 µM] and IMPase inh -4.
Screening CCC(N)(C(=O)O)c1ccc(C(=O)O)cc1 (stereo unspecified) returned IMPase Li inh -4%.
COc1ccc(O[C@H]2C=C[C@@H](c3ccccc3)O[C@@H]2COC(=O)CC/C(C)=N/O[C@@H](C)CN2CCCCc3nc(C)c(C)cc32)cc1 was read as PNC assembly inh -83*, 12-hLO inh -1% and IMPase Li inh 33%.
`O=C(O)CSc1nc(-c2ccc(Cl)cc2)nc2c1oc1ccccc12` gave PNC assembly inh -87*, 12-hLO inh 7% and IMPase Li inh -5%.
